The results in this text go back to PubChem BioAssay (NCI).

Each structure is given as a SMILES string. The panel holds about 79,000 compounds, 15% with a hit somewhere; the sample as a whole holds those more often. Unmarked numbers belong to inactive results. Calls of active or inactive are those of the source. Cut-off read from the data, not from the text of the source: active = growth inhibition above about 70%; inactive = the rest.

A short description of the first experiment: NCI Yeast Anticancer Drug Screen. Data for the bub3 strain (AID 167). The settings on record: S. cerevisiae bub3 mutant strain, at 50.0 µM, hits give high values. The gist of the method: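 Steps: expose the mutant yeast strain to compound; grow alongside vehicle-treated cultures; measure growth; express inhibition against the vehicle cultures.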
On to `Cc1ccc(C(=O)C(O)c2ccc(C)cc2)cc1` (stereo not given), for which the growth inhibition was 0.55%.

`CC1(c2ccc(-c3ccccc3)cc2)NC(=O)NC1=O` (stereo not given): the growth inhibition is -4.85%.

As for `N#CC(N)c1ccc(OCCCCCCCCCCOc2ccc(C(N)C#N)cc2)cc1` (stereo not given), the growth inhibition was -17.4%.

As to `O=C1NC(=O)C(=C/C=C/C=C\C2C(=O)NC(=O)NC2=O)C(=O)N1`, the growth inhibition is -23.1%.

`C=C(C)C(=O)OCCOCC(CC)CCCC` (stereo not given): the growth inhibition is -3.35%.

With `CCCCCC(C/C=N/N(C)C)C(O)(C(F)(F)F)C(F)(F)F` (stereo not given), the growth inhibition was 15.4%.

For the compound `CCOc1ccc(NC(=O)C(=O)CC(=O)c2sc(NNC(C)=O)nc2C)cc1`, the growth inhibition is 5.4%.

For `COc1ccc(Cc2ccccc2C(=O)c2ccc(OC)cc2)cc1`, the growth inhibition is 4.6%.

Regarding `COc1c(C(=O)O)ccc(C(=O)NCCCCCN(O)C(=O)CCC(=O)NCCCCCN(O)C(=O)CCC(=O)NCCCCCN(O)C(C)=O)c1OC`, the growth inhibition is -0.6%.

For the compound `O=C1OC(c2ccc(Cl)cc2)=N/C1=C\c1c(Cl)cccc1Cl`, the growth inhibition was 5.9%.

Regarding `CCOC(=O)C1=C(C)Oc2cc3c(cc2C1c1ccc(OC)cc1)OCO3` (stereo not given), the growth inhibition was 31.4%.

Regarding `COc1ccc(-c2c3c(nc4nc(SCC(=O)c5ccc(Br)cc5)nc(N)c24)CCCC3)cc1OC`, the growth inhibition was -16.6%.

As for `CCCC1(C)OCC(CCl)O1` (stereo not given), the growth inhibition is -18.3%.

Turning to `CCCCCCCCCCCC(=O)Nc1ccc(C(C)C)cc1`, the growth inhibition was 21.2%.

As for `COC(=O)C(O)(C(=O)OC)C1=C(N)C(=O)c2ccccc2C1=O`, the growth inhibition is 40.8%.

On to `CC12CCC3c4ccc(OC(=O)C56C=CC(=O)C5C5C=CC6CC5)cc4CCC3C1CCC2=O` (stereo not given), for which the growth inhibition was -4.05%.

As to `COC(=O)CCc1cc(=O)oc2ccc3cc(CC(=O)OC)oc3c12`, the growth inhibition was -7.2%.

For the compound `CCCCOC(=O)c1ccc(O)cc1.[Zn+2]`, the growth inhibition is -22.4%.

For the compound `CC(=O)C1=C(O)C2(O)C(=O)c3c(c(C)c4ccc(C)c(O)c4c3O)CC2C(N)C1=O` (stereo not given), the growth inhibition was 19%.

Consider `O=C1CCCCC1CN1CCOCC1` (stereo not given), for which the growth inhibition was -22.1%.

For the compound `Cc1ccc(/C=C(/C#N)C(N)=O)cc1`, the growth inhibition was 12.5%.

For the compound `O=C(CNc1ccc(Cl)cc1Cl)NC1C=Cc2ccc(S(=O)(=O)Nc3ccc(Cl)cc3Cl)cc2C1=O` (stereo not given), the growth inhibition was 29.1%.

With `CC1(C)C(CC(=O)O)CC1C(=O)O` (stereo not given), the growth inhibition was -34.6%.

Consider `CC(O)CNC(=O)C(C)O` (stereo not given), for which the growth inhibition was 8.25%.

For `CC1(C)[C@@H]2C[C@H]1[C@@H](Cc1cccc(C[C@H]3c4cc(-c5ccccn5)ncc4[C@H]4C[C@@H]3C4(C)C)c1)c1cc(-c3ccccn3)ncc12`, the growth inhibition is 45.9%.

On to `COC(=O)CC(NC(=O)OCc1ccccc1)C(=O)NCC(=O)NCC(=O)O` (stereo not given), for which the growth inhibition is -4.7%.

`C=CCCc1cc(OC)ccc1C(=O)C(C)C`: the growth inhibition is 0.2%.

`CCOC(=O)Nc1cc(C(F)(F)F)ccc1F`: the growth inhibition was 3.95%.

Regarding `c1csc(-c2nn3c(C45CC6CC(CC(C6)C4)C5)nnc3s2)c1`, the growth inhibition is 2.3%.

As to `Cc1c2ccn3c(=O)c4ccccc4cc3c2c(C)c2c1[nH]c1ccccc12`, the growth inhibition is 21.8%.

As for `O=C(O)c1cc(-c2ccccc2)nc2c(Cl)cc(Cl)cc12`, the growth inhibition is -16.4%.

In the case of `CCOC(=O)C(CN1CCN(CC(NC=O)(C(=O)OCC)C(=O)OCC)CC1)(NC=O)C(=O)OCC`, the growth inhibition was 1.15%.

Turning to `COc1cc(C2c3cc4c(c(OC(=O)c5ccncc5)c3CC3COC(=O)C32)OCO4)cc(OC)c1OC` (stereo not given), the growth inhibition is 5.8%.

Take `O=C(O)C1CCCCN1C(=O)c1ccccc1` (stereo not given): the growth inhibition was -21.2%.

As to `O=C1OC(c2cccc(Cl)c2)=N/C1=C\c1ccc(Cl)cc1`, the growth inhibition is 7.5%.

Regarding `CC1=C(C#N)C(C#N)(C#N)C(NN(C)C)C1` (stereo not given), the growth inhibition is -15.9%.

Consider `S=C1c2cc(Cl)ccc2NC(=NC2CCCC2)C2CSCN12` (stereo not given), for which the growth inhibition was 33.3%.

Turning to `CCCCCCCCO[Si](OCCCCCCCC)(OCCCCCCCC)OCCCCCCCC`, the growth inhibition is -15.2%.

As for `C=CC(C)(CCC=C(C)C)OC(C)=O` (stereo not given), the growth inhibition is 23.9%.

`COc1cc(/C=C/c2cc(/C=C/c3ccc(O)c(OC)c3)c([N+](=O)[O-])cc2[N+](=O)[O-])ccc1O`: the growth inhibition is 7.15%.

The next experiment is described as follows: NCI Yeast Anticancer Drug Screen. Data for the mlh1 rad18 strain (AID 175). The conditions noted are these: S. cerevisiae mlh1 rad18 strain growth inhibition; at 50.0 µM; hits give high values. The method in brief: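 Cells of a genetically altered yeast strain, deficient in DNA damage repair, were treated with compound. Their growth was then compared with that of vehicle-treated cultures to give inhibition.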
In the case of `Cc1ccc(C(=O)C(O)c2ccc(C)cc2)cc1` (stereo not given), the growth inhibition is -7.05%.

For `CC1(c2ccc(-c3ccccc3)cc2)NC(=O)NC1=O` (stereo not given), the growth inhibition was -2.3%.

Regarding `N#CC(N)c1ccc(OCCCCCCCCCCOc2ccc(C(N)C#N)cc2)cc1` (stereo not given), the growth inhibition was -20.8%.

In the case of `O=C1NC(=O)C(=C/C=C/C=C\C2C(=O)NC(=O)NC2=O)C(=O)N1`, the growth inhibition is -10.6%.

Regarding `C=C(C)C(=O)OCCOCC(CC)CCCC` (stereo not given), the growth inhibition was -1.8%.

As to `CCCCCC(C/C=N/N(C)C)C(O)(C(F)(F)F)C(F)(F)F` (stereo not given), the growth inhibition was 73.2% (active).

`CCOc1ccc(NC(=O)C(=O)CC(=O)c2sc(NNC(C)=O)nc2C)cc1`: the growth inhibition was -8%.

Take `COc1ccc(Cc2ccccc2C(=O)c2ccc(OC)cc2)cc1`: the growth inhibition was -14.8%.

For the compound `COc1c(C(=O)O)ccc(C(=O)NCCCCCN(O)C(=O)CCC(=O)NCCCCCN(O)C(=O)CCC(=O)NCCCCCN(O)C(C)=O)c1OC`, the growth inhibition is -28.4%.

Turning to `O=C1OC(c2ccc(Cl)cc2)=N/C1=C\c1c(Cl)cccc1Cl`, the growth inhibition was -13.7%.

For the compound `CCOC(=O)C1=C(C)Oc2cc3c(cc2C1c1ccc(OC)cc1)OCO3` (stereo not given), the growth inhibition is 6.65%.

With `COc1ccc(-c2c3c(nc4nc(SCC(=O)c5ccc(Br)cc5)nc(N)c24)CCCC3)cc1OC`, the growth inhibition was 9.65%.

With `CCCC1(C)OCC(CCl)O1` (stereo not given), the growth inhibition is 0.15%.

For the compound `CCCCCCCCCCCC(=O)Nc1ccc(C(C)C)cc1`, the growth inhibition is -12.8%.

Turning to `COC(=O)C(O)(C(=O)OC)C1=C(N)C(=O)c2ccccc2C1=O`, the growth inhibition was 28.3%.

With `CC12CCC3c4ccc(OC(=O)C56C=CC(=O)C5C5C=CC6CC5)cc4CCC3C1CCC2=O` (stereo not given), the growth inhibition is 0.05%.

Take `COC(=O)CCc1cc(=O)oc2ccc3cc(CC(=O)OC)oc3c12`: the growth inhibition is 2.15%.

In the case of `CCCCOC(=O)c1ccc(O)cc1.[Zn+2]`, the growth inhibition is -35.4%.

For `CC(=O)C1=C(O)C2(O)C(=O)c3c(c(C)c4ccc(C)c(O)c4c3O)CC2C(N)C1=O` (stereo not given), the growth inhibition is 4%.

With `O=C1CCCCC1CN1CCOCC1` (stereo not given), the growth inhibition is -16.4%.

For the compound `Cc1ccc(/C=C(/C#N)C(N)=O)cc1`, the growth inhibition is 29.9%.

For the compound `O=C(CNc1ccc(Cl)cc1Cl)NC1C=Cc2ccc(S(=O)(=O)Nc3ccc(Cl)cc3Cl)cc2C1=O` (stereo not given), the growth inhibition was 33.1%.

For the compound `CC1(C)C(CC(=O)O)CC1C(=O)O` (stereo not given), the growth inhibition is -1.4%.

Regarding `CC(O)CNC(=O)C(C)O` (stereo not given), the growth inhibition is 7.6%.

With `CC1(C)[C@@H]2C[C@H]1[C@@H](Cc1cccc(C[C@H]3c4cc(-c5ccccn5)ncc4[C@H]4C[C@@H]3C4(C)C)c1)c1cc(-c3ccccn3)ncc12`, the growth inhibition is 45.4%.

Consider `COC(=O)CC(NC(=O)OCc1ccccc1)C(=O)NCC(=O)NCC(=O)O` (stereo not given), for which the growth inhibition is 2.5%.

Regarding `C=CCCc1cc(OC)ccc1C(=O)C(C)C`, the growth inhibition was -12.6%.

As to `CCOC(=O)Nc1cc(C(F)(F)F)ccc1F`, the growth inhibition was -7.1%.

For the compound `c1csc(-c2nn3c(C45CC6CC(CC(C6)C4)C5)nnc3s2)c1`, the growth inhibition is -12.8%.

With `Cc1c2ccn3c(=O)c4ccccc4cc3c2c(C)c2c1[nH]c1ccccc12`, the growth inhibition was 26.6%.

On to `O=C(O)c1cc(-c2ccccc2)nc2c(Cl)cc(Cl)cc12`, for which the growth inhibition was -3.6%.

Take `CCOC(=O)C(CN1CCN(CC(NC=O)(C(=O)OCC)C(=O)OCC)CC1)(NC=O)C(=O)OCC`: the growth inhibition is -30.1%.

As for `COc1cc(C2c3cc4c(c(OC(=O)c5ccncc5)c3CC3COC(=O)C32)OCO4)cc(OC)c1OC` (stereo not given), the growth inhibition is -0.05%.

For `O=C(O)C1CCCCN1C(=O)c1ccccc1` (stereo not given), the growth inhibition is -15.5%.

In the case of `O=C1OC(c2cccc(Cl)c2)=N/C1=C\c1ccc(Cl)cc1`, the growth inhibition is 0.6%.

Take `CC1=C(C#N)C(C#N)(C#N)C(NN(C)C)C1` (stereo not given): the growth inhibition was -40%.

As to `S=C1c2cc(Cl)ccc2NC(=NC2CCCC2)C2CSCN12` (stereo not given), the growth inhibition was 28.5%.

For the compound `CCCCCCCCO[Si](OCCCCCCCC)(OCCCCCCCC)OCCCCCCCC`, the growth inhibition was -20.9%.

For `C=CC(C)(CCC=C(C)C)OC(C)=O` (stereo not given), the growth inhibition was 34.7%.

`COc1cc(/C=C/c2cc(/C=C/c3ccc(O)c(OC)c3)c([N+](=O)[O-])cc2[N+](=O)[O-])ccc1O`: the growth inhibition was 47.7%.
